GSH bead fluor: compound fluoresces at 488/530 nm on GSH beads. GSH beads flow cytometry, compound fluorescence 488/530 nm; stronger effect = higher value. fluorescence (KMESF) at 10 µM. 190,000 tested, 0.25% active. AID 1776; in the data active means fluorescence above about 89;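 further: glutathione beads carrying GST-tagged Bcl family fusion proteins plus one bare bead set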
RGS7-Gao: modulates binding of RGS7 to human Galphao | Multiplexed bead flow cytometry; actives lie on both sides | 220,000 tested, 0.35% active | P09471 | binding response (% of control), % at 10 µM; in the data active means binding response below about 49% or above about 150%; inconclusive means no clear call, values can overlap the other calls; inactive means in between;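 further: fluorescent Galphao held in activated GDP-AlF4 state binding bead-coupled RGS7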
Target sequence (P09471 whole entry, looked up): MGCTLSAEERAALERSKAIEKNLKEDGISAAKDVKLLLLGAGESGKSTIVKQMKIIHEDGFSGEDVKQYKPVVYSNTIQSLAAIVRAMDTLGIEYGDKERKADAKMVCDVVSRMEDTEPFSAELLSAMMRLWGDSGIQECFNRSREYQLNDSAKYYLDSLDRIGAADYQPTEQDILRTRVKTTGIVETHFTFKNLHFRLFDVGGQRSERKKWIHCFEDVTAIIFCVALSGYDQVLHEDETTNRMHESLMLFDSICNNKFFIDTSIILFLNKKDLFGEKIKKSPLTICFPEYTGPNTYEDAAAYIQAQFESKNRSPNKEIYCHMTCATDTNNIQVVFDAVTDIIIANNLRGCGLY
RGS16-Gao: regulators of human RGS16-Galphao interaction; O15492+P09471; bead-based flow cytometry RGS16-Galphao binding, fluorescence; actives lie on both sides; binding response (% of control), % at 10 µM; 220,000 tested, 0.38% active; call rule not given here;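 further: Galphao activated by GDP with aluminum fluoride before binding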
Target sequence (O15492 whole entry, looked up): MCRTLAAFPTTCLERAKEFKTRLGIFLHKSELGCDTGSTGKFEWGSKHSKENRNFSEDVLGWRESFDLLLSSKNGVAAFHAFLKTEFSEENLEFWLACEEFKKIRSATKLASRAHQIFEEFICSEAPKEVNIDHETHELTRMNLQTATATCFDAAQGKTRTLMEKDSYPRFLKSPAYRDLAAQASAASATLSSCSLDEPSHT
Target sequence (P09471 whole entry, looked up): as the sequence (P09471 whole entry, looked up) above
RGS4-Gao reg: modulates binding of RGS4 to human Galphao; P09471; Multiplexed bead flow cytometry; actives lie on both sides; binding response (% of control), % at 10 µM; 220,000 tested, 0.33% active; in the data active means binding response below about 49% or above about 150%; inactive means in between;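 further: fluorescent Galphao activated with aluminum fluoride binding bead-coupled RGS4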
RGS8-Gao: regulators of human RGS8-Galphao interaction. response (percent of control binding), % at 10 µM. P09471. 220,000 tested, 0.34% active. AID 1423. multiplexed bead flow cytometry, RGS8-Galphao binding; actives lie on both sides; in the data active means response below about 60% or above about 140%; inactive means in between;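 further: Galphao activated as the GDP aluminium fluoride complex binding bead-coupled RGS8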
Avidin fluor: compound fluoresces at 488/530 nm on avidin beads; compound fluorescence 488/530 nm, flow cytometry; stronger effect = higher value; fluorescence (KMESF) at 10 µM; 220,000 tested, 0.38% active; AID 1775; in the data active means fluorescence above about 47
Each line names hits and unclear results; the compound was inactive in the other large screens; ! = not active in a repeat; [ ] = another dose, or the depositor's remark. Most compounds without a hit are left out; they make up all but 1.2% or so of the library.

Cc1nc(N2CCOCC2)c(C#N)c(C)c1Br	GSH bead fluor 260
Cc1cccc(NC(=O)CN2NS(=O)(=O)c3ccccc3C2=O)c1	none
Cc1ccc(N(CC(=O)NCc2ccco2)C(=O)CCC(=O)Nc2ccccn2)cc1C	GSH bead fluor 254
NC(N)=N/N=C/c1ccc(Br)cc1	none
COc1ccc2c(c1)CCc1sc(NC(=O)c3ccco3)nc1-2	none
COc1cc(-c2nnc(-c3cc(OC)c(OC)c(OC)c3)o2)cc(OC)c1OC	GSH bead fluor 102
CCOC(=O)c1c(-c2cccc3ccccc23)csc1NC(=O)C1C2CCC(O2)C1C(=O)O (stereo unspecified)	none
Cc1c(Br)c([N+](=O)[O-])nn1C(C)C(=O)N1CCCc2ccccc21 (stereo unspecified)	none
CCn1c(SCC(=O)N2CCCCC2C)nnc1-c1ccc(S(=O)(=O)N2CCN(C)CC2)cc1 (stereo unspecified)	GSH bead fluor 264
CC(C)N(c1ccccc1)c1ccc(NC(=O)C2CCCO2)cc1 (stereo unspecified)	GSH bead fluor 266
CS(=O)(=O)c1ccc2nc(NC(=O)c3cccs3)sc2c1	Avidin fluor 56
Cc1cc(C(=O)OCC(=O)c2ccc(Br)s2)c(C)o1	GSH bead fluor 269
Cc1[nH]n(-c2ccccc2)c(=O)c1C=Nc1ccc(S(=O)(=O)N=C(N)N)cc1	RGS7-Gao inconclusive (no result: GSH bead fluor)
CC(=O)N/C(=C/c1ccc(OS(=O)(=O)c2ccc(C)cc2)cc1)C(=O)Nc1ccc(C(=O)O)cc1	RGS7-Gao inconclusive (no result: GSH bead fluor)
COc1ccccc1NC(=O)/C(=C\c1cccs1)NC(=O)c1ccco1	RGS7-Gao inconclusive, Avidin fluor 49 (no result: GSH bead fluor)
CC(C)CNC(=O)C1CCCN(C(=O)NCc2ccccc2)C1 (stereo unspecified)	none
CSc1nnnn1-c1c(C)cccc1C	RGS7-Gao inconclusive (no result: GSH bead fluor)
COC(=O)c1ccc(OC(=O)c2ccc(OC)cc2)c(OC)c1	none
COc1ccccc1NC(=O)Nc1ccc(Br)cn1	GSH bead fluor 266
CN(C)/C=C/C(=O)c1cnc(-c2ccccc2)s1	none
CC(=O)Nc1nc(COc2ccccc2)cs1	none
Cn1ncc2c(=O)n(CC(=O)NC34CC5CC(CC(C5)C3)C4)cnc21	Avidin fluor 84
CCOc1ccc2nc(NC(=O)c3ccoc3C)sc2c1	Avidin fluor 56
COc1ccc(N2C(=O)C3CCCN3C2=O)cc1 (stereo unspecified)	Avidin fluor 65
CS(=O)(=O)N1CCN(c2ccccc2NC(=O)c2cccs2)CC1	Avidin fluor 47
CCCC(c1nnnn1Cc1cccs1)N1CCN(C2CCCC2)CC1 (stereo unspecified)	Avidin fluor 117
Cc1sc2c(c1C)C(=O)/C(=C\Nc1ccccn1)S(=O)(=O)N2C	RGS7-Gao inconclusive (no result: GSH bead fluor)
CCSc1nnc(NC(=O)CSc2nc3c(c(=O)n2-c2ccccc2)SCC3)s1	GSH bead fluor 147
COCCOC(=O)c1c(C)oc2ccc(OCC=C(C)C)cc12	Avidin fluor 48
O=S(=O)(Nc1ccc(Cl)cc1)c1ccc2c(c1)CCO2	RGS7-Gao inconclusive, Avidin fluor 62 (no result: GSH bead fluor)
CCC(CC)NC(=O)COC(=O)c1cccc(C)c1O	GSH bead fluor 262
CCc1nnc(NC(=O)CCN2C(=O)CCC2=O)s1	GSH bead fluor 264
COc1cc2c(cc1NC(=O)CSc1nnc(Cc3cccs3)n1Cc1ccco1)oc1ccccc12	none
CCOC(=O)c1ccc2c(c1)nc(SCC(=O)c1ccco1)n2CC	GSH bead fluor 255
COc1ccccc1OCCN(C#N)c1nc(N(C)C)nc(N(C)C)n1	none
CCOC(=O)c1c(C)n(-c2ccc(C)cc2)c2ccc(OCC(O)CN3CCN(C)CC3)cc12 (stereo unspecified)	none
CC(C)(C)c1ccc(N=C2SCC(=O)N2Cc2cccs2)cc1	RGS7-Gao inconclusive (no result: GSH bead fluor)
COc1ccc(CN2CCN(c3ccc(F)cc3)CC2)c(OC)c1OC	Avidin fluor 67
Cc1ccc(-c2nn(CC(=O)NCc3cc(-c4nn(C)c(=O)c5ccccc45)ccc3C)c(=O)c3ccccc23)cc1	RGS7-Gao active[activator], RGS4-Gao reg active[activator], RGS8-Gao 209[activator], Avidin fluor 487
COc1ccccc1-c1nc2ccccc2c(=O)n1NC(=O)c1cccs1	GSH bead fluor 108
Cc1ccc(OCCC(=O)OCC(=O)Nc2ccc(Cl)cn2)cc1	GSH bead fluor 272
COc1ccc(CNCCSc2nnnn2C)c(OC)c1OC	none
COc1ccc(OCCN(C)Cc2ccccc2)cc1	none
COc1ccc(Nc2nnc(SCC(=O)NC(=O)Nc3ccc4c(c3)OCCO4)s2)cc1	RGS7-Gao inconclusive
O=c1nc2n(c3ncccc13)CCCCC2	none
CCCOc1ccc2c(=O)c(-c3cc(C(=O)OC)oc3C)c(C)oc2c1	none
COC(=O)c1cc2c(ccn2-c2ccc(F)cc2)n1CC(C)C	none
COc1ccc(/C=C/CN2CCN(Cc3ccc(F)cc3)C(CCO)C2)cc1 (stereo unspecified)	none
COc1ccc(C2NC(=O)C(C)S2)cc1 (stereo unspecified)	Avidin fluor 51
CCOc1ccc2nc3c(cc2c1)CN(CCOC)C(=NC)S3	GSH bead fluor 114
COc1ccccc1NC(=O)NCCCl	Avidin fluor 92
CC(=O)Nc1ccc(N2CCN(C(=O)c3cccs3)CC2)cc1	Avidin fluor 99
Cc1ccc(C(=O)NCCc2nc3ccccc3[nH]2)cc1[N+](=O)[O-]	none
O=C1CSc2ccc(C(=O)NCC(c3ccco3)N3CCCCC3)cc2N1 (stereo unspecified)	Avidin fluor 50
COc1cc(N2CCCC2)c(OC)cc1/C=c1/sc2nc3ccccc3n2c1=O	Avidin fluor 63
CN(C(=O)Nc1ccc(C(C)(C)C)cc1)C1CCCCC1	RGS7-Gao inconclusive, Avidin fluor 70 (no result: GSH bead fluor)
O=C(NCCc1ccccc1)c1ccc(-n2cnnn2)cc1	none
O=C(COC(=O)c1ccccc1O)Nc1cc([N+](=O)[O-])ccc1Cl	RGS7-Gao inconclusive (no result: GSH bead fluor)
Cc1cc(OCC(=O)Nc2ccccc2F)nc(C(C)C)n1	none
CCCCOc1ccc(C(=O)N/C(=C/C=C/c2ccccc2)C(=O)NCCO)cc1	none
Cc1ccc(CS(=O)(=O)c2ccc(C(=O)N3CCN(c4ccccn4)CC3)cc2[N+](=O)[O-])cc1	Avidin fluor 60
COc1cccc(C(=O)c2c[nH]c(C(=O)NCc3ccco3)c2)c1	none
CCOCCCNC(=O)CSc1ccccc1	Avidin fluor 51
COc1ccccc1N1CCN(C(=O)CN(c2ccc(C)c(C)c2)S(C)(=O)=O)CC1	GSH bead fluor 268
